Experimental findings from PubChem BioAssay (NCI) are described below.

A short description of test [1]: NCI Yeast Anticancer Drug Screen. Data for the rad50 strain (AID 155).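 Further: 0% = growth of vehicle-only cultures of the same strain.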 The note with it: S. cerevisiae rad50 strain growth inhibition, hits give high values. The procedure, abridged: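 A DNA repair-deficient yeast mutant serves as the test organism; compound-induced growth inhibition is calculated against vehicle-treated cells.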
Test [2] in a line: NCI Yeast Anticancer Drug Screen. Data for the mec2-1 strain (AID 157). The note with it: S. cerevisiae mec2-1 strain, hits give high values. In short, it runs like this: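 Using mec2-1 yeast: add compound, measure growth, express inhibition versus vehicle-treated cultures.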
A short description of test [3]: NCI Yeast Anticancer Drug Screen. Data for the sgs1 mgt1 strain (AID 161).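 Further: 0% = growth of cultures given vehicle only.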 The note with it: S. cerevisiae sgs1 mgt1 strain, hits give high values. In short, it runs like this: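 Compounds are added to genetically altered yeast, and growth is compared with cultures given vehicle alone to give percent inhibition.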
A short description of test [4]: NCI Yeast Anticancer Drug Screen. Data for the cln2 rad14 strain (AID 165).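 Further: 0% = growth equal to vehicle treated cultures.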 The following applies: S. cerevisiae cln2 rad14 strain, hits give high values. The procedure, abridged: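 Yeast strain cln2 rad14, bearing defects in cell cycle control and DNA repair, serves as the test system; values reflect growth inhibition compared with vehicle.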
The nature of test [5]: NCI Yeast Anticancer Drug Screen. Data for the bub3 strain (AID 167). The following applies: S. cerevisiae bub3 mutant strain, hits give high values. The procedure, abridged:
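Inhibition values come from growth of compound-treated mutant yeast normalised to vehicle-treated controls.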

The nature of test [6]: NCI Yeast Anticancer Drug Screen. Data for the mlh1 rad18 strain (AID 175). The note with it: S. cerevisiae mlh1 rad18 strain growth inhibition, hits give high values. In short, it runs like this:
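Steps: expose repair-defective yeast to compound; measure growth; express inhibition against vehicle-treated controls.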

Where [7] appears, read: at 5.0 µM (retest, dose inferred, filed as 0.5).
Setting [8] is: at 50.0 µM (retest, dose inferred, filed as 5.0).

This is part of a sample that, as a whole, favours compounds with a hit. Of some 79,000 tested, about 15% had one in any assay. Unmarked numbers belong to inactive results. Active and inactive are the calls of the source. No stated cut-off is given here; in the data, active means growth inhibition above about 70%; inactive means the rest.

Regarding `O=C1CN(CCN2CCOCC2)CC(=O)N2CCCCN12`, the growth inhibition in test [1] (setting [7]) is 1%; in test [1] (setting [8]), -1%; in test [1] (at 50.0 µM), 3.3%; in test [2] (setting [7]), -2%; in test [2] (setting [8]), -1%; in test [2] (at 50.0 µM) it was 2.55%. Besides, the growth inhibition in test [3] (setting [7]) is 3%; in test [3] (setting [8]), 7%; in test [3] (at 50.0 µM), 32.6%; in test [4] (setting [7]), -8%; in test [4] (setting [8]), 2%; in test [4] (at 50.0 µM), 11.6%. Further, the growth inhibition is -6% in test [5] (setting [7]); -3% in test [5] (setting [8]); 5.7% in test [5] (at 50.0 µM); -1% in test [6] (setting [7]); -2% in test [6] (setting [8]); 1.45% in test [6] (at 50.0 µM).
On to `CNCCN[C@@H]1c2cc3c(cc2[C@@H](c2cc(OC)c(O)c(OC)c2)[C@H]2C(=O)OC[C@@H]21)OCO3`, for which the growth inhibition in test [1] (setting [7]) is 96% (active); in test [1] (setting [8]) it was 97% (active); in test [1] (at 50.0 µM) it was 78.8% (active); in test [2] (setting [7]), 43%; in test [2] (setting [8]) it was 91% (active); in test [2] (at 50.0 µM), 65.3%. In addition, the growth inhibition in test [3] (setting [7]) was -24%; in test [3] (setting [8]), 75% (active); in test [3] (at 50.0 µM), 88.1% (active); in test [4] (setting [7]), 3%; in test [4] (setting [8]), 42%; in test [4] (at 50.0 µM) it was 82.4% (active). Moreover, the growth inhibition in test [5] (setting [7]) was -3%; in test [5] (setting [8]), 84% (active); in test [5] (at 50.0 µM), 87% (active); in test [6] (setting [7]), 43%; in test [6] (setting [8]), 89% (active); in test [6] (at 50.0 µM), 87.8% (active).
Regarding `Cn1c(=S)c2[nH]c(SC3CCCCC3)nc2n(C)c1=O`, the growth inhibition in test [1] (setting [7]) was 46%; in test [1] (setting [8]), 68%; in test [1] (at 50.0 µM), 94.8% (active); in test [2] (setting [7]), 42%; in test [2] (setting [8]), 61%; in test [2] (at 50.0 µM), 99.5% (active). The growth inhibition is 41% in test [3] (setting [7]); -20% in test [3] (setting [8]); 99.2% (active) in test [3] (at 50.0 µM); 27% in test [4] (setting [7]); 34% in test [4] (setting [8]); 52.5% in test [4] (at 50.0 µM). The growth inhibition in test [5] (setting [7]) was 52%; in test [5] (setting [8]), 63%; in test [5] (at 50.0 µM) it was 98.2% (active); in test [6] (setting [7]), 23%; in test [6] (setting [8]) it was 62%; in test [6] (at 50.0 µM), 98.8% (active).
`CC1CCN(CC(=O)N2c3ccccc3Sc3cc4ccccc4cc32)CC1`: the growth inhibition was 4% in test [1] (setting [7]); 15% in test [1] (setting [8]); 10.2% in test [1] (at 50.0 µM); 4% in test [2] (setting [7]); -20% in test [2] (setting [8]); 13.6% in test [2] (at 50.0 µM). Also, the growth inhibition in test [3] (setting [7]) was -15%; in test [3] (setting [8]), 12%; in test [3] (at 50.0 µM) it was -14.6%; in test [4] (setting [7]), -37%; in test [4] (setting [8]), -4%; in test [4] (at 50.0 µM), 23.8%. Further, the growth inhibition in test [5] (setting [7]) is -4%; in test [5] (setting [8]), 7%; in test [5] (at 50.0 µM), -3.9%; in test [6] (setting [7]), -4%; in test [6] (setting [8]) it was 8%; in test [6] (at 50.0 µM), -2.5%.
Regarding `CC1CCC(C(C)(C)c2ccc(O)cc2)CC1` (stereo not given), the growth inhibition in test [1] (setting [7]) was 0%; in test [1] (setting [8]), 97% (active); in test [1] (at 50.0 µM) it was 97.7% (active); in test [2] (setting [7]), -1%; in test [2] (setting [8]), 98% (active); in test [2] (at 50.0 µM), 98.2% (active). For the same compound, the growth inhibition in test [3] (setting [7]) is 3%; in test [3] (setting [8]), 98% (active); in test [3] (at 50.0 µM), 98.8% (active); in test [4] (setting [7]), -6%; in test [4] (setting [8]), 96% (active); in test [4] (at 50.0 µM), 97.6% (active). In addition, the growth inhibition in test [5] (setting [7]) was -4%; in test [5] (setting [8]), 97% (active); in test [5] (at 50.0 µM) it was 98.3% (active); in test [6] (setting [7]), -6%; in test [6] (setting [8]), 98% (active); in test [6] (at 50.0 µM), 98.3% (active).
Regarding `CCCCc1ccc2nccc(N/N=C/c3ccc(OC)c4ccccc34)c2c1`, the growth inhibition is 1% in test [1] (setting [7]); 91% (active) in test [1] (setting [8]); 80% (active) in test [1] (at 50.0 µM); -27% in test [2] (setting [7]); 89% (active) in test [2] (setting [8]); 69.3% in test [2] (at 50.0 µM). Moreover, the growth inhibition is 2% in test [3] (setting [7]); 94% (active) in test [3] (setting [8]); 76.7% (active) in test [3] (at 50.0 µM); -2% in test [4] (setting [7]); 73% (active) in test [4] (setting [8]); 62.4% in test [4] (at 50.0 µM). The growth inhibition is -4% in test [5] (setting [7]); 90% (active) in test [5] (setting [8]); 79% (active) in test [5] (at 50.0 µM); 1% in test [6] (setting [7]); 88% (active) in test [6] (setting [8]); 90.1% (active) in test [6] (at 50.0 µM).
Turning to `O=Cc1ccc2ccc3ccccc3c2c1`, the growth inhibition is -8% in test [1] (setting [7]); 85% (active) in test [1] (setting [8]); 85.9% (active) in test [1] (at 50.0 µM); 8% in test [2] (setting [7]); 66% in test [2] (setting [8]); 41.4% in test [2] (at 50.0 µM). In addition, the growth inhibition in test [3] (setting [7]) is 6%; in test [3] (setting [8]) it was 56%; in test [3] (at 50.0 µM), 79.1% (active); in test [4] (setting [7]) it was -19%; in test [4] (setting [8]) it was 94% (active); in test [4] (at 50.0 µM), 21.2%. The growth inhibition in test [5] (setting [7]) is -27%; in test [5] (setting [8]), 95% (active); in test [5] (at 50.0 µM), 70.8% (active); in test [6] (setting [7]), -7%; in test [6] (setting [8]) it was 93% (active); in test [6] (at 50.0 µM), 84.9% (active).
As for `CC(=O)Nc1ccc(C(=O)C(C)Br)cc1` (stereo not given), the growth inhibition was 38% in test [1] (setting [7]); 99% (active) in test [1] (setting [8]); 62.8% in test [1] (at 50.0 µM); 28% in test [2] (setting [7]); 99% (active) in test [2] (setting [8]); 81.8% (active) in test [2] (at 50.0 µM). In addition, the growth inhibition in test [3] (setting [7]) was 43%; in test [3] (setting [8]) it was 99% (active); in test [3] (at 50.0 µM), 80.5% (active); in test [4] (setting [7]) it was 24%; in test [4] (setting [8]), 98% (active); in test [4] (at 50.0 µM), 23.6%. For the same compound, the growth inhibition in test [5] (setting [7]) is 30%; in test [5] (setting [8]) it was 99% (active); in test [5] (at 50.0 µM) it was 66.1%; in test [6] (setting [7]), 40%; in test [6] (setting [8]), 99% (active); in test [6] (at 50.0 µM), -30.8%.
On to `Cc1cc(C)nc(NS(=O)(=O)c2ccc(Nc3nc(-c4cccc([N+](=O)[O-])c4)cs3)cc2)n1`, for which the growth inhibition in test [1] (setting [7]) was 14%; in test [1] (setting [8]), 99% (active); in test [1] (at 50.0 µM), 23.1%; in test [2] (setting [7]) it was -1%; in test [2] (setting [8]), 99% (active); in test [2] (at 50.0 µM), 30.5%. The growth inhibition in test [3] (setting [7]) was 7%; in test [3] (setting [8]), 99% (active); in test [3] (at 50.0 µM) it was 47.6%; in test [4] (setting [7]) it was -26%; in test [4] (setting [8]), 98% (active); in test [4] (at 50.0 µM), 51.9%. In addition, the growth inhibition in test [5] (setting [7]) is 34%; in test [5] (setting [8]) it was 99% (active); in test [5] (at 50.0 µM), 75.2% (active); in test [6] (setting [7]), 5%; in test [6] (setting [8]) it was 99% (active); in test [6] (at 50.0 µM) it was 53%.
As to `COc1ccc2c(c1)CC/C(=C\c1ccc(OCCN(C)C)cc1)C2=O`, the growth inhibition in test [1] (setting [7]) was 12%; in test [1] (setting [8]), 19%; in test [1] (at 50.0 µM) it was 40.2%; in test [2] (setting [7]) it was 2%; in test [2] (setting [8]), 15%; in test [2] (at 50.0 µM), 48.8%. Moreover, the growth inhibition was 8% in test [3] (setting [7]); 33% in test [3] (setting [8]); 44.8% in test [3] (at 50.0 µM); 8% in test [4] (setting [7]); -3% in test [4] (setting [8]); 15.4% in test [4] (at 50.0 µM). Also, the growth inhibition was 12% in test [5] (setting [7]); 25% in test [5] (setting [8]); 20.4% in test [5] (at 50.0 µM); 6% in test [6] (setting [7]); 28% in test [6] (setting [8]); 57% in test [6] (at 50.0 µM).
